Several values for one entry are separate records, joined by “and”; a condition that tells them apart may be missing. Equal entries are not always repeated. Records with an inconclusive call do not appear. Activity calls are given as the source filed them. Calls come from the whole dose curve; as a rule, active = well fitted activation curve with a large enough effect in the signal ratio (not every such curve was filed as active); inconclusive = small, poorly fitted or top-dose-only effect, or a change in a side signal; inactive = flat fitted curve, though single readings scatter; the % refers to the signal ratio.
assay: qHTS assay for small molecule activators of the p53 signaling pathway (AID 651743); details: HCT-116 p53RE-bla, beta-lactamase FRET ratio, 16 h; activation: active compounds read high; for activation: series mostly up to about 92 µM; % of control where 0% means no effect
Source text: National Center for Advancing Translational Sciences [NCATS] NIH Chemical Genomics Center [NCGC] U.S. Environmental Protection Agency [EPA] National Institutes of Environmental Health Sciences [NIEHS] National Toxicology Program [NTP] Assay Overview: p53, a tumor suppressor protein, is activated following cellular insult, including DNA damage and other cellular stresses. The activation of p53 regulates cell fate by inducing DNA repair, cell cycle arrest, apoptosis, or cellular senescence. The activation of p53, therefore, is a good indicator of DNA damage and other cellular stresses. The CellSensor p53RE-bla HCT-116 cell line (Invitrogen) contains a stably integrated beta-lactamase reporter gene under control of the p53 response elements. The activation of the report gene under culture conditions can be detected by fluorescence intensity. This cell line can be used to screen chemicals in a 1536-well plate format and to identify agonists that activate p53 signaling pathway.
Assay Protocol Summary: The p53RE-bla cells were dispensed at 4,000 cells/5 ul/well in 1536-well black wall/clear bottom plates using a Multidrop dispenser. After the assay plates were incubated at a 37 C/5% CO2 incubator for 5 hours, 23 nL of compounds dissolved in DMSO, positive controls or DMSO only was transferred to the assay plate by a pin tool. The plates were incubated at 37 C for 16 hours. After 1 uL of LiveBLAzer B/G FRET substrate was added using a Flying Reagent Dispenser, the plates were incubated at room temperature for 2 hours, and fluorescence intensity was measured by an Envision plate reader.
Potency is the fitted concentration of half-maximal effect.

| SMILES | activation | Potency |
| --- | --- | --- |
| Oc1cccc(O)c1O | 2.6% (inactive) | – |
| CC(C)CCC[C@@H](C)[C@H]1CC[C@H]2[C@@H]3CC=C4C[C@@H](O)CC[C@]4(C)[C@H]3CC[C@]12C | -0.872% (inactive) | – |
| O=C(OCc1ccccc1)c1ccc(O)cc1 | -6.7% (inactive) | – |
| CC1=CCC2CC1C2(C)C (configuration not stated) | -1.57% (inactive) | – |
| CO | -0.522% (inactive) | – |
| C=C(C)C1CC=C(C)CC1 (configuration not stated) | -4.46% (inactive) | – |
| CC(C)(C)CC(C)(C)c1ccc(OCCO)cc1 | 9.34% (inactive) | – |
| Cc1ccc(S(=O)(=O)NCl)cc1 | -0.574% (inactive) | – |
| CCCCC | 2.34% (inactive) | – |
| CO/N=C(/C(=O)N[C@@H]1C(=O)N2C(C(=O)O)=C(COC(N)=O)CS[C@H]12)c1ccco1 | 1.84% (inactive) | – |
| Oc1ccc(/C=C/c2cc(O)cc(O)c2)cc1 | 5.17% (inactive) and 7.3% (inactive) | – |
| Nc1ncnc2c1ncn2[C@H]1CC[C@@H](CO)O1 | -6.3% (inactive) and -2.15% (inactive) | – |
| C=CC(C)(O)CC/C=C(\C)CCC=C(C)C (configuration not stated) | -1.4% (inactive) | – |
| Nc1nccs1 | 2.07% (inactive) | – |
| OCl | -2.68% (inactive) | – |
| CCCCO | 0.244% (inactive) and -1.87% (inactive) | – |
| CCCCCCCCCCCCCCCCCC(=O)OC[C@@H](O)[C@H]1OC[C@H](O)[C@H]1O | -1.65% (inactive) | – |
| O=c1n(CC2CO2)c(=O)n(CC2CO2)c(=O)n1CC1CO1 (configuration not stated) | – | 15.8 µM (active) and 39.8 µM (active) |
| CC(C)CCCCCCc1ccc(O)cc1 | 2.32% (inactive) | – |

| SMILES | activation | Potency |
| --- | --- | --- |
| C[C@H](CCC(=O)O)[C@H]1CC[C@H]2[C@@H]3CC[C@@H]4C[C@H](O)CC[C@]4(C)[C@H]3C[C@H](O)[C@]12C | -2.17% (inactive) | – |
| OB(O)O | -0.565% (inactive) and -2.3% (inactive) | – |
| NCCN | 3.88% (inactive) | – |
| CC[C@H]1OC(=O)[C@H](C)[C@@H](O[C@H]2C[C@@](C)(OC)[C@@H](O)[C@H](C)O2)[C@H](C)[C@@H](O[C@@H]2O[C@H](C)C[C@H](N(C)C)[C@H]2O)[C@](C)(O)C[C@@H](C)CN(C)[C@H](C)[C@@H](O)[C@]1(C)O | -5.82% (inactive) | – |
| N[C@@H](Cc1cc(I)c(Oc2ccc(O)c(I)c2)c(I)c1)C(=O)O | 5% (inactive) | – |
| OCCOCCOCCO | 1.43% (inactive) and -1.5% (inactive) | – |
| Cc1ccc(S(=O)(=O)O)cc1C | -1.09% (inactive) | – |
| [O-][N+](=Nc1ccccc1)c1ccccc1 | 1.25% (inactive) | – |
| Nc1ccc(N=Nc2ccccc2)c(N)n1 | 2.09% (inactive) and 13.7% (inactive) | – |
| COC(=O)c1ccccc1O | 0.469% (inactive) and 1.6% (inactive) | – |
| CO[C@@H]1[C@H](OC(=O)/C=C/C=C/C=C/C=C/C(=O)O)CC[C@]2(CO2)[C@H]1[C@@]1(C)O[C@@H]1CC=C(C)C | -4.17% (inactive) | – |
| c1ccc2ccccc2c1 | -7.12% (inactive) and -1.33% (inactive) | – |
| C[C@H](CCC(=O)O)[C@H]1CC[C@H]2[C@@H]3[C@H](O)C[C@@H]4C[C@H](O)CC[C@]4(C)[C@H]3C[C@H](O)[C@]12C | -1.29% (inactive) | – |
| OCC(O)CO | -2.04% (inactive) and 0.703% (inactive) | – |
| ClC(Cl)Cl | 0.456% (inactive) | – |
| NCCO/C=C/[C@H](N)C(=O)O | 7.75% (inactive) | – |
| Cc1ncc[nH]1 | -3.81% (inactive) | – |
| C[Si](C)(C)O[Si](C)(C)C | -3.5% (inactive) | – |

Source: PubChem BioAssay (NCATS)
